D3 ag: activates the human D3 dopamine receptor; max activation, %; D3R DiscoveRx beta-arrestin cells, luminescence, 90 min; 410,000 compounds, 0.58% hits; AID 652048; P35462; in the data active means max activation above about 30%; further: 0% is about no effect
Target sequence (P35462 whole entry, looked up): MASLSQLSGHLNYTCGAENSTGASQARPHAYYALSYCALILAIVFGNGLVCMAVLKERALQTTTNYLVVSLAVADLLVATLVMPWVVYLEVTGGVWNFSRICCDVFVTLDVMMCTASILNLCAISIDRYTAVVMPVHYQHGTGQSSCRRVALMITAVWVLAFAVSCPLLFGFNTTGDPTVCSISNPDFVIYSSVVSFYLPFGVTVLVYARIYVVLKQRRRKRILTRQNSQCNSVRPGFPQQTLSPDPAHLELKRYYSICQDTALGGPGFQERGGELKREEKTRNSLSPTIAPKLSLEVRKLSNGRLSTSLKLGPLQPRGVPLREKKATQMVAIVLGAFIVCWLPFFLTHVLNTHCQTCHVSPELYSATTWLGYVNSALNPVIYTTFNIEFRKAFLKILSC
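Cells at 1500/well, incubated overnight, then treated with pinned compounds (dopamine as control) for 90 min at 37 degrees C. DiscoveRx reagent added for 30 - 60 minutes at room temperature; luminescence read.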
D3 antag: antagonists of human D3 dopamine receptor; P35462; AID 652054; 360,000 compounds, 2.5% hits; max response, negative = inhibition, %; D3R cells, DiscoveRx beta-arrestin luminescence, antagonist mode; hits give low values; in the data active means max response below about -50%; inconclusive means no clear call, values can overlap the other calls; further: on the % scale 0 is the no-effect control and ±100 the full control effect
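Cells expressing the human receptor were seeded at 1500 cells/well, incubated overnight at 37 degrees C in 5% CO2, then exposed to library compounds with dopamine controls for 90 minutes at 37 degrees C before luminescent detection.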
ATXN2 expr inh: inhibitors of ATXN2 expression. HEK-293 ATXN2-luciferase reporter, luminescence, 24 h. 360,000 compounds, 0.72% hits. Potency, µM (top dose mostly 57 µM), for the others: at the top dose activity change, negative = inhibition, usual class: inhibitors; further: potency means the concentration at half of the fitted maximal effect; on the % scale 0 is the no-effect control and ±100 the full control effect; nearly all actives have a fitted effect of over 55% in size
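qHTS (up to 57 uM final) was run with 24 h compound exposure of reporter cells at 37 °C. Each well was multiplexed: SteadyGlo luminescence measured ATXN2-luciferase expression after a fluorogenic Gly-Phe-AFC viability readout (25 uM final).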
TGFb SMAD3 inh: inhibitors of TGF-b signaling | HepG2 CAGA-GFP TGF-b/SMAD3 reporter, GFP fluorescence, 18 h; TGF-beta stimulated, 500 pg/mL final | Potency, µM (titrated, usually from 46.1 µM), for inactives: at the highest dose activity, negative = inhibition, hits mostly inhibitors | 410,000 compounds, 1.2% hits | AID 588855; further: potency means the concentration at half of the fitted maximal effect; on the % scale 0 is the no-effect control and ±100 the full control effect; nearly all actives have a fitted effect of over 65% in size
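HEPG2 CAGA-GFP reporter cells (1000/well, DMEM with 1% FBS) received compounds, then recombinant TGF-beta at 500 pg/mL final for 18 hours at 37 degrees C. Per-cell GFP summed per well was normalised to unstimulated and stimulated DMSO controls before curve fitting.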
S2 tox: cell viability loss in ATXN counter-screen; 400,000 compounds, 0.49% hits; S2 cells (HEK-293 line with an ATXN2-luciferase reporter) viability, CellTiter-Fluor protease fluorescence, 24 h; Potency, µM (doses to about 56.7 µM), most hits filed as cytotoxic; further: potency means the concentration at half of the fitted maximal effect; nearly all actives have a fitted effect of over 40% in size
HepG2 viability: kills HepG2 cells in TGF-b inhibitor counter-screen. HepG2 CAGA-GFP viability, ATP luminescence, 18 h. Potency, µM (highest dose often 46.1 µM), for inactives: at the top dose activity change, negative = cytotoxicity, actives largely listed as cytotoxic. 410,000 compounds, 0.76% hits; further: potency means the concentration at half of the fitted maximal effect
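HepG2 CAGA-GFP cells (1000/well, DMEM with 1% FBS) received compound, then TGF-beta at 500 pg/mL final, and were incubated 18 hours at 37 degrees C. Viability was read by CellTiter-Glo luminescence. Media-only wells were set as complete cell-killing and DMSO as no toxicity.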
Starred values were filed as active, the others as inactive; i = inactive; ? = inconclusive; nt = no result given; ! = not confirmed by another sample. Compounds with a hit are over-represented: about 4.8% of the library has one in this group of screens. Unless noted, the call rests on the fitted dose curve; in most records, active means well fitted curve in the direction sought with a large enough effect; inconclusive means small, poorly fitted or top-dose-only effect, or another doubt; inactive means no such curve, though single readings can be large; an effect the other way counts as inactive or inconclusive.

SMILES	D3 ag	D3 antag	ATXN2 expr inh	TGFb SMAD3 inh	S2 tox	HepG2 viability
CCOc1cc(/C=C/C(=O)Nc2ccc(C(=O)NCCN(CC)CC)cc2)ccc1OCC(C)C	0.1	8.2	nt	?	nt	12.6µM*
COc1ccc(Nc2oc(COc3ccc(C)cc3)nc2C#N)cc1	5.2	1.4	nt	?	nt	-22.8%
O=C(CSc1nnc(C2CC2)n1C1CC1)c1cccs1	-1.6	6.3	0.9%	13.4%	i	-8.1%
CCn1c(CN2CCC(C)CC2)nc2cc(S(=O)(=O)N3CCCCC3)ccc21	-3.4	-83.1*	nt	-12.7%	?	-49.3%
CC(=O)Nc1ccc(C(=O)CSc2cc(C)c3cccc(C)c3n2)cc1	41.3*	13.6	-3.6%	-4.5%	?	6.8%
Cc1ccc(C)c(NC(=O)CCc2nc3cccnc3n2Cc2cccs2)c1	-7.7	nt	nt	?	nt	-32.2%
Cc1cccc(N2CCN(C(=O)C3CCCN(C(=O)c4cc5sccc5n4C)C3)CC2)c1C (stereo not given)	3.6	nt	?	?	i	-29.8%
COc1cccc(CNC(=O)CCC2CCCN(C(=O)c3ccc(C)nc3)C2)c1 (stereo not given)	12.3	8.6	4.5%	-11.4%	i	-13.1%
CCCCCCSc1cc(-c2nc3cnccn3c2NCCCC)ccc1OC	103.5*	184.8	?	?	nt	-112.5%
O=C(CN1C(=O)COc2ccc(S(=O)(=O)Nc3ccccc3)cc21)NCc1ccccc1Cl	-14.8	nt	0.0%	-21.6%	?	-19.5%
O=C1/C(=C\c2cccc([N+](=O)[O-])c2O)SC(=S)N1Cc1ccccc1	-13.5	?	?	10µM*	?	-41.7%
Cc1ccc(S(=O)(=O)N(C)c2ccc(C(=O)NCC(c3ccco3)N3CCCC3)cc2)cc1 (stereo not given)	-1.3	-28.1	nt	-8.8%	i	-27.3%
COc1ccc2c(c1)-c1nc(-n3ncc(C(=O)NCc4cccc(C)n4)c3C3CC3)ncc1CC2	nt	nt	nt	nt	i	nt
CCCCN(C)CCCNC(=O)c1ccc2c(c1)N(CC)C(=O)c1ccccc1S2=O (stereo not given)	-38.6	-83.7*	-7.0%	9.6%	i	-20.6%
Cc1cccc(-n2c(=O)c3c(c4cc(C)ccc4n3C)n(CC(=O)NCCC3=CCCCC3)c2=O)c1	5.7	nt	6.8%	-2.5%	i	-1.7%
COc1cccc(CNC(=O)C2CCN(C(=O)N3CCOc4ccc(Cl)cc43)CC2)c1OC	2.3	nt	nt	-28.6%	nt	-23.3%
C=CCn1c(C)cc(C(=O)CN2NS(=O)(=O)c3ccccc3C2=O)c1C	1.2	26.4	nt	?	?	-11.4%
COc1cc2c(cc1OC)C1Cc3ccc(OC)c(OC)c3CN1CC2 (stereo not given)	-13.9	?	4.0%	-1.6%	i	2.4%
S=C(N/N=C/c1cccc2ccccc12)Nc1cccc(Cl)c1	-11.9	-53.8*	-1.4%	?	i	-10.4%
Cc1cccc(CCNC(=O)c2ccc3c(c2)nc2n3CCCCC2)c1	23.4	nt	nt	-11.0%	nt	-23.7%
Cc1ccc(C(=O)Nc2nc3ccccc3n2CCN2CCCC2)cc1	-24.8	-60.6*	18.7%	12.9%	i	-7.7%
CC(C)=CCC/C(C)=C/CNC(=O)C[C@H]1C[C@H](C(=O)N2CCCCC2)[C@@]2(C)c3[nH]c4cc(-c5ccco5)ccc4c3CCN2C1=O	8.5	-23.3	?	?	?	-21.3%
COc1ccc(CN2CCN(C(=O)c3cccc(OC)c3OC)CC2)cc1OC	0.3	0.8	3.8%	27.9%	i	6.3%
COc1cc(/C=N/NC(=O)COc2cccc(F)c2)ccc1OS(=O)(=O)c1ccc(C)cc1	-8.9	-53.3*	16.7%	?	i	-9.4%
Cc1ccc(C(=O)N2CCN(Cc3ccc4c(c3)OCO4)CC2)c(Cl)c1	-23.7	-86.3*	0.0%	?	?	-31.4%
SMILES	D3 ag	D3 antag	ATXN2 expr inh	TGFb SMAD3 inh	S2 tox	HepG2 viability
CC(C)(C)c1ccc(-c2nc(-c3ccncc3)no2)cc1	6.5	21.8	7.3%	15.8µM*	i	10µM*
COc1cc2[nH]cc(C(=O)NCc3ccccc3)c(=O)c2cc1OC	-8.6	-4.8	nt	-12.4%	i	-16.7%
COCCNC(=O)c1onc(CSc2cccc(OC)c2)c1C(=O)NCCOC	-2.8	-24.7	-1.6%	-5.9%	i	1µM*
CSc1nc2c([nH]1)c(=S)n(C)c(=O)n2C	1.8	2.8	-14.1%	12.6µM*	i	-36.8%
COc1ccc(C(=O)C2CCCN(Cc3cc(Cl)ccc3O)C2)c(OC)c1 (stereo not given)	-19.7	-54.4*	-38.0%	?	?	-30.3%
COc1cccc(CC2(CO)CCN(Cc3ccc4cccc(F)c4n3)CC2)c1	-17.3	-82.2*	-15.2%	-5.3%	i	-27.8%
Cc1sc2ncn(CC(=O)NCCCN3CC(C)CC(C)C3)c(=O)c2c1S(=O)(=O)N1CC(C)CC(C)C1 (stereo not given)	-28.4	-90.4*	-3.6%	-19.1%	i	-19.1%
CC1CCN(C2CCN(C(=O)c3ccccc3F)CC2)CC1	-5.5	5.0	-2.4%	-9.3%	i	11.2µM*
CN(C)CCNC(=O)c1ccc(COc2ccc(Cl)cc2Cl)cc1	-18.5	-28.7	?	?	?	11.2µM*
O=C(OCCN1CCCCC1)c1ccccc1Cl	0.8	-67.8*	-2.7%	?	i	-19.9%
Clc1ccc(Cl)c(OCCCCN2CCCCC2)c1	-18.0	-106.0*	-30.7%	-5.5%	i	-15.8%
CSc1nsc(/C=C/Nc2ccc(O)cc2C)c1C#N	-3.3	-54.9*	nt	-38.3%	i	-2.9%
CC(=O)c1ccc(N2CCN(S(=O)(=O)c3ccc4c(c3)NC(=O)CC(=O)N4)CC2)cc1	2.0	2.1	14.4%	-10.0%	i	-4.4%
COc1c(C)cc(Br)cc1C(=O)Nc1ccc(-c2nc3ncccc3o2)cc1	9.6	nt	-10.1%	5.9%	i	-21.8%
CCOc1ccc2nc3ccc4[nH]onc4c3c2c1	-6.7	-6.3	-17.3%	-4.1%	nt	-39.4%
O=C(NCc1ccco1)c1c2c(nc3ccccc13)CCC2	4.3	-59.1*	7.2%	-0.3%	i	9.4%
COc1ccc(C2CC(c3cccs3)=NN2C(=O)CCC(=O)O)cc1 (stereo not given)	0.7	12.4	nt	12.2%	i	6.5%
COC(=O)Cc1ccc(NC(=S)N2CCN(c3cccc(O)c3)CC2)cc1	31.7*	0.7	-19.3%	0.8%	i	1.8%

Source: PubChem BioAssay (National Center for Advancing Translational Sciences (NCATS))
